# Measurements reported in PubChem BioAssay (NCI).
# Where “and” joins values, the source holds several entries; their conditions need not be identical. Equal values may be shown once. The panel holds about 83,000 compounds, 20% with a hit somewhere; the sample as a whole holds those more often.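 Note: values are percent growth. 100 is the growth of untreated cells, values between 100 and 0 indicate rising inhibition; between -100 and 0 indicates cell death.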 Calls of active or inactive are those of the source. Rule for the calls: active = growth percent below 10; inactive = the rest.
# Experiments:
# Test in all cases: NCI-60 one-dose screen, 48 h (100 = growth as untreated, 0 = no growth, -100 = all killed)
# Details in all cases: 10 µM unless noted
# SR leukemia = test system: SR leukemia
# RPMI-8226 leukemia = test system: RPMI-8226 leukemia
# OVCAR-8 ovarian = test system: OVCAR-8 ovarian
# OVCAR-5 ovarian = test system: OVCAR-5 ovarian
# OVCAR-4 ovarian = test system: OVCAR-4 ovarian
# SK-OV-3 ovarian = test system: SK-OV-3 ovarian
# IGROV1 ovarian = test system: IGROV1 ovarian
# OVCAR-3 ovarian = test system: OVCAR-3 ovarian
# NCI/ADR-RES ovarian = test system: NCI/ADR-RES ovarian
# HS 578T breast = test system: HS 578T breast
Compound,growth (SR leukemia),growth (RPMI-8226 leukemia),growth (OVCAR-8 ovarian),growth (OVCAR-5 ovarian),growth (OVCAR-4 ovarian),growth (SK-OV-3 ovarian),growth (IGROV1 ovarian),growth (OVCAR-3 ovarian),growth (NCI/ADR-RES ovarian),growth (HS 578T breast)
CN(C)c1ccc(/C=C(\C#N)c2ccccc2)cc1,-18.5% (active) and 14.1% (inactive) and 8.15% (active),-23% (active) and 37.2% (inactive) and 10.1% (inactive),26.9% (inactive) and 43.7% (inactive) and 38% (inactive),41.5% (inactive) and 62.4% (inactive) and 55.4% (inactive),48.4% (inactive) and 61.8% (inactive) and 78.6% (inactive),30.9% (inactive) and 32.4% (inactive) and 29.9% (inactive),-39.9% (active) and 52.4% (inactive) and 43.5% (inactive),-57.9% (active) and 11.6% (inactive) and -12.2% (active),-41.2% (active) and 13.3% (inactive) and 20.9% (inactive),
CCN(CC)CCCC(C)Nc1cnc(C(=O)Nc2cc(F)cc3cccnc23)cn1 (stereo not drawn),2.84% (active) and 21.7% (inactive),75.1% (inactive) and 2.28% (active),60.5% (inactive) and -43.9% (active),77.1% (inactive) and -24.2% (active),12.2% (inactive) and -83.5% (active),98.3% (inactive) and 25.8% (inactive),41.7% (inactive) and -21.9% (active),5.41% (active) and -79.1% (active),66.8% (inactive) and 11.6% (inactive),
COc1ccc(Cn2c(NCCN=C(N)N)nc(=O)n(Cc3ccc(F)cc3)c2=O)cc1,85.5% (inactive),87.9% (inactive) and 92.2% (inactive),101% (inactive) and 99.9% (inactive),89.9% (inactive) and 95.8% (inactive),101% (inactive) and 92.5% (inactive),98.8% (inactive) and 96.2% (inactive),90.3% (inactive) and 103% (inactive),96.5% (inactive) and 104% (inactive),114% (inactive) and 103% (inactive),
CN(C)CCCNC1=C(Cl)C(=O)c2ccccc2C1=O,-18.8% (active),65% (inactive) and 45.5% (inactive),68% (inactive) and -60.7% (active),98.4% (inactive) and 98.8% (inactive),17.7% (inactive) and -100% (active),88.9% (inactive) and 95.9% (inactive),-52.5% (active) and -98.8% (active),19.8% (inactive) and -44.6% (active),103% (inactive) and 78.7% (inactive),9.81% (active)
CCN(CC)CCC(CNc1c2ccc([N+](=O)[O-])cc2nc2cc(OC)c(OC)cc12)c1ccccc1 (stereo not drawn),-14.8% (active),-5.85% (active) and -73% (active),6.28% (active) and -80.7% (active),-13.3% (active) and -83.9% (active),-53.2% (active) and -94.6% (active),27.3% (inactive) and -64.1% (active),-49.8% (active) and -64% (active),-38% (active) and -100% (active),30.5% (inactive) and -58.4% (active),
Cc1nnc(NC/C=C/c2ccccc2)s1,113% (inactive),102% (inactive) and 118% (inactive),102% (inactive),112% (inactive),102% (inactive) and 111% (inactive),98.4% (inactive) and 118% (inactive),112% (inactive) and 114% (inactive),99.7% (inactive),103% (inactive) and 102% (inactive),
COc1cc(Nc2nc3ccccc3nc2NS(=O)(=O)c2ccc(NC(=O)c3ccc(C)c(OC)c3)cc2)cc(OC)c1,31.3% (inactive) and 8.54% (active),8.4% (active),46.6% (inactive) and 5.53% (active),71.2% (inactive) and 3.89% (active),43.3% (inactive) and -2.71% (active),49% (inactive) and -44% (active),6.75% (active) and -30.1% (active),51.6% (inactive) and 6.96% (active),75.5% (inactive) and 2.39% (active),3.34% (active)
COc1ccc(S(=O)(=O)N2CCOCC2)cc1NC(=O)c1[nH]c(C)c2c1CCCCC2=O,113% (inactive) and 64.4% (inactive),104% (inactive) and 21.5% (inactive),99.6% (inactive) and 61.7% (inactive),102% (inactive) and 66.8% (inactive),114% (inactive) and 59.2% (inactive),103% (inactive),108% (inactive) and 47.1% (inactive),111% (inactive) and 68% (inactive),107% (inactive) and 79.1% (inactive),
CC1CCCc2sc3nc(NNC(=O)c4cnccn4)n(-c4ccccc4)c(=O)c3c21 (stereo not drawn),1.65% (active) and 26.4% (inactive),24.4% (inactive) and 11.4% (inactive),12% (inactive) and 9.28% (active),29.6% (inactive) and 36.6% (inactive),-3.93% (active) and -20.4% (active),17% (inactive) and -9.04% (active),,0.919% (active) and -3.1% (active),3.02% (active) and 5.41% (active),49.1% (inactive) and 38.1% (inactive)
COc1ccc(CCN(C)CCCC(C#N)(c2ccc(OC)c(OC)c2)C(C)C)cc1OC (stereo not drawn),80.8% (inactive) and 94.1% (inactive) and 90.1% (inactive),83.9% (inactive) and 83.6% (inactive) and 94.5% (inactive),97.5% (inactive) and 93.2% (inactive),93.1% (inactive) and 81% (inactive) and 92.6% (inactive),85.1% (inactive) and 104% (inactive),101% (inactive) and 98.3% (inactive) and 97.9% (inactive),98.7% (inactive) and 94.4% (inactive),103% (inactive) and 101% (inactive) and 96% (inactive),86.6% (inactive) and 92% (inactive) and 86.1% (inactive),
C1CCCCNCCC1,110% (inactive),99.5% (inactive),110% (inactive),106% (inactive),109% (inactive),117% (inactive),140% (inactive),112% (inactive),127% (inactive),110% (inactive)
CC(=O)Nc1cccc2c1CCCC2,104% (inactive) and 109% (inactive),88.8% (inactive) and 99% (inactive),86.5% (inactive) and 104% (inactive),98.8% (inactive) and 105% (inactive),106% (inactive) and 107% (inactive),89% (inactive) and 92.3% (inactive),119% (inactive) and 96.2% (inactive),107% (inactive) and 108% (inactive),97.6% (inactive) and 96.9% (inactive),
O=S(=O)(Nc1ccccc1)C1CCCCC1,92.1% (inactive) and 90.5% (inactive),93.9% (inactive) and 106% (inactive),110% (inactive) and 108% (inactive),107% (inactive) and 104% (inactive),108% (inactive) and 117% (inactive),107% (inactive) and 103% (inactive),,111% (inactive) and 104% (inactive),112% (inactive) and 105% (inactive),123% (inactive) and 108% (inactive)
CC(C)(C)c1ccc(O)c(CNC2CCCCC2)c1,80% (inactive) and 83.5% (inactive),82% (inactive) and 74.9% (inactive),101% (inactive) and 88.9% (inactive),106% (inactive) and 93% (inactive),82.8% (inactive),108% (inactive) and 97.8% (inactive),97.7% (inactive) and 92% (inactive),111% (inactive) and 92.8% (inactive),98.5% (inactive),
O=[N+]([O-])c1ccc(Oc2ccccc2)cc1,89.7% (inactive) and 102% (inactive),79% (inactive) and 93.9% (inactive),109% (inactive) and 103% (inactive),96.1% (inactive) and 97.3% (inactive),113% (inactive) and 121% (inactive),109% (inactive) and 103% (inactive),84.4% (inactive) and 104% (inactive),111% (inactive),96.2% (inactive) and 107% (inactive),
Clc1ccc(SSc2ccc(Cl)cc2)cc1,104% (inactive),102% (inactive) and 58.2% (inactive),97.6% (inactive) and 86% (inactive),93.9% (inactive) and 119% (inactive),103% (inactive) and 84.9% (inactive),106% (inactive) and 125% (inactive),102% (inactive) and 83.4% (inactive),101% (inactive) and 110% (inactive),99.2% (inactive) and 81.8% (inactive),97.9% (inactive) and 93.4% (inactive)
